The record followed here is PubChem BioAssay (NCATS).

The structures appear in SMILES notation. Several values for one entry are separate records, joined by “and”; a condition that tells them apart may be missing. Equal entries are not always repeated. Inconclusive results are not listed. Activity calls are given as the source filed them. Unless noted, calls come from the whole dose curve; as a rule, active = well fitted curve in the direction sought with a large enough effect; inconclusive = small, poorly fitted or top-dose-only effect, or another doubt; inactive = no such curve, though single readings can be large; an effect the other way counts as inactive or inconclusive.

Experiment [1] can be described thus: AP1 Signaling Pathway (AID 357; active = well fitted curve in either direction with a large enough effect, not every such curve was filed as active; note: % is set by controls: 0 for no effect and ±100 for the full control effect). The method in brief: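 ME-180 cells with beta-lactamase reporter under AP-1 response element, stimulated with EC50 EGF; compounds tested in titration series, 5 h at 37 °C. CCF4 substrate added 2.5 h at room temperature; 460/530 nm emission ratio gave %activity and AC50.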
The target of experiment [2] is Cytochrome P450 1A2 (Homo sapiens) (UniProt P05177). The experiment can be described thus: p450-cyp1a2 (AID 410; calls by dose curve;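 note: -100% = full effect of reference inhibitor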). The gist of the method:
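Read-out is luminescence from luciferin produced by CYP1A2 demethylation of Luciferin-ME (100uM, at Km). Detection reagent stopped the 60 min NADPH-dependent reaction; signals were normalized to 57 uM furafylline.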

A short description of experiment [3]: NFAT Signaling Pathway (AID 444; active = well fitted curve in either direction with a large enough effect, not every such curve was filed as active;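 note: carbachol stimulus at about its EC50 of 1 µM final; % is set by controls: 0 for no effect and ±100 for the full control effect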). The following applies: Jurkat NFAT-bla M1, carbachol, beta-lactamase ratio, 5 h. The gist of the method: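 Jurkat cells with NFAT-driven β-lactamase reporter and co-expressed M1 receptor, stimulated with carbachol (final 1 uM, ~EC50), compound titration, 5 h at 37 °C. CCF4 loaded 1 h at RT; 460/530 nm ratio gave %activity and AC50.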

Experiment [4] is described as follows: Stat Signaling Pathway (AID 446; active = well fitted curve in either direction with a large enough effect, not every such curve was filed as active;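 note: ME-180 cervical cancer cells given 40 pM IL-6 alongside compound; SIE-controlled beta-lactamase reporter measured as 460/530 nm FRET emission ratio; % is set by controls: 0 for no effect and ±100 for the full control effect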). The method in brief: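 Overnight-plated ME-180 cells bearing a STAT Inducible Element beta-lactamase reporter; 5 h co-exposure to compound and 40 pM IL-6; values normalized to 300 pM IL-6 and 125 nM JAK inhibitor controls.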
Experiment [5] deals with Glucocorticoid receptor (Homo sapiens) (UniProt P04150). The experiment in a line: GR-GFP Redistribution (AID 450;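 active = compounds whose dose series gives a full or clear partial fitted curve of increased nuclear translocation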; note: potency is the fitted concentration of half-maximal effect). The following applies: U2OS GR-GFP nuclear translocation, laser cytometry, 2 h.
Chain of Glucocorticoid receptor (Homo sapiens) (P04150 whole entry, looked up, the tested form may be a part): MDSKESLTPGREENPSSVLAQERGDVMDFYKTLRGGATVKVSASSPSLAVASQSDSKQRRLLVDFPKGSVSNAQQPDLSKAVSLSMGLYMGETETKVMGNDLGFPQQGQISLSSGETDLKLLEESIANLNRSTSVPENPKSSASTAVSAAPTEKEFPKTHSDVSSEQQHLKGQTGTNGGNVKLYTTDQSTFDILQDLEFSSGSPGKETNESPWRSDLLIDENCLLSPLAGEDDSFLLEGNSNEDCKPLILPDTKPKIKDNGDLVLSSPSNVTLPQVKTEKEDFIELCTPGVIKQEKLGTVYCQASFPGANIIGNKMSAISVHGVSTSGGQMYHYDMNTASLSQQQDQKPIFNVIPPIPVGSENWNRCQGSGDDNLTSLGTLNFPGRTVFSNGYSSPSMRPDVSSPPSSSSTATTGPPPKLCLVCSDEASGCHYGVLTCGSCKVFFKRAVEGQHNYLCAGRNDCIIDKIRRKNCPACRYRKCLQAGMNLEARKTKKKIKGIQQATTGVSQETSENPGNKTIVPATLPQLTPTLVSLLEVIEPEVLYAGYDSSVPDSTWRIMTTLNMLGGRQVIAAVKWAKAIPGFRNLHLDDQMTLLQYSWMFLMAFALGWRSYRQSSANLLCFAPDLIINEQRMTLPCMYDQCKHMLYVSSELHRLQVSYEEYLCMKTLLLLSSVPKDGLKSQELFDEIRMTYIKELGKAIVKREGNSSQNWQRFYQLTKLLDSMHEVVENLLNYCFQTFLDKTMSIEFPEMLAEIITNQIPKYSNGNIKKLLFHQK
For experiment [6] the target is unchanged. The experiment in a line: GR-EFC Redistribution (AID 451; calls by dose curve; note: potency is the fitted concentration of half-maximal effect). As to conditions: CHO-K1 GR-EFC translocation, beta-gal luminescence, 2 h. The gist of the method: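 CHO-K1 cells expressing nuclear EA and GR-ED fragments of b-gal; compounds titrated up to 46 uM final, 2 h at 37 C. GR nuclear translocation read as complemented b-gal luminescence after 1 h RT detection.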

Experiment [7] concerns the target Mitogen-activated protein kinase 10 (Mus musculus) (UniProt Q61831). The experiment can be described thus: JNK3 AlphaScreen Assay (AID 530; active = well fitted curve in either direction with a large enough effect, not every such curve was filed as active;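 note: kinase came from lysate of stimulated human HepG2 cells; signal reports phosphorylation of biotinylated GST-cJun 1-79 at Ser73 with 10 µM ATP; % is set by controls: 0 for no effect and ±100 for the full control effect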). The gist of the method: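 HepG2 lysate (IL-1b/TNFa pre-activated) + biotin-GST-cJun 1-79 + anti-pSer73 cJun; cpd titration, 15 min RT; ATP 10 uM start; Tris pH 7.6, MgCl2, DTT, vanadate; beads in EDTA buffer; AlphaScreen.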
A general note: In Alpha technology, singlet oxygen from a donor bead excites a nearby acceptor bead.

The target in experiment [8] is 3',5'-cyclic-AMP phosphodiesterase 4B (Homo sapiens) (UniProt Q07343). The experiment can be described thus: qHTS Assay for Inhibitors of PDE-IV (AID 607; active = well fitted activation curve with a large enough effect in the main read-out, with a control signal flat, not every such curve was filed as active; note: % of control where 0% means no effect). The method in brief: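 Live HEK293 cells with a modified cyclic nucleotide-gated (CNG) channel report intracellular cAMP via membrane-potential dye fluorescence (ex 535/em 590 nm). Endogenous PDE-IV was targeted. Compounds were tested at up to 22.9 uM final; RO 20-1724 100 uM served as control.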
Chain of 3',5'-cyclic-AMP phosphodiesterase 4B (Homo sapiens) (Q07343 whole entry, looked up): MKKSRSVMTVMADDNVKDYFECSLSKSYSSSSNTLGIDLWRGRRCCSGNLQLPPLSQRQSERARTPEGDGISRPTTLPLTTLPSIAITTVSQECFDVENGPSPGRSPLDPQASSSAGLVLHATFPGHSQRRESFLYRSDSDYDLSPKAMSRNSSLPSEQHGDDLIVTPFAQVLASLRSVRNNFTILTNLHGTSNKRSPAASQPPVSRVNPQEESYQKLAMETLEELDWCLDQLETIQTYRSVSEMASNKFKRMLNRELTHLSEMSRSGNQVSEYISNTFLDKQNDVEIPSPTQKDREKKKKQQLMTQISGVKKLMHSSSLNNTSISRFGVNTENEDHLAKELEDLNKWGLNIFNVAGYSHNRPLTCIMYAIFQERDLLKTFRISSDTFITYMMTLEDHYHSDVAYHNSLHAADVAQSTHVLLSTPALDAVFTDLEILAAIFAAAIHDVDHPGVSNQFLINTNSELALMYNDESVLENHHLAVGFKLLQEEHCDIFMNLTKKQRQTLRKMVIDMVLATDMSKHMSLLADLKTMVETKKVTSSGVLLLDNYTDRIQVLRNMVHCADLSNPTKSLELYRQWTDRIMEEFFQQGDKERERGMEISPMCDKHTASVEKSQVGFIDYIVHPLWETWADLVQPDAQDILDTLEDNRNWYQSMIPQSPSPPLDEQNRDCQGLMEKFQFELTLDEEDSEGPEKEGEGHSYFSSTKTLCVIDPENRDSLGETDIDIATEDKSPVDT

Experiment [9] addresses Cytochrome P450 3A4 (Homo sapiens) (UniProt P08684). The experiment can be described thus: qHTS Assay for Activators of Cytochrome P450 3A4 (AID 885). Note: nearly all actives have a fitted effect of over 65% in size. Note: potency is the fitted concentration of half-maximal effect. The gist of the method: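 Using 20nM recombinant human CYP3A4 in potassium phosphate (200mM), substrate Luciferin-PPXE at 25uM, luminescent luciferin detection followed a 60-min RT NADPH reaction; data scaled to 57 uM ketoconazole.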
On the technique in general: Quantitative high-throughput screening tests each substance at several concentrations.

The nature of experiment [10]: qHTS Assay for Lipid Storage Modulators (AID 1519; calls by dose curve). The following applies: Drosophila S3 cells, BODIPY lipid droplet/cell ratio, laser cytometry, cells loaded with oleic acid. The method in brief: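 Cells seeded at 5,000 per well were treated with compounds over a concentration series and loaded with oleic acid (400 uM, as added). Lipid droplet fluorescence (488 nm excitation, 500-530 nm channel) was read by laser-scanning cytometry and normalized to 20 uM Triacsin C.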

The target in experiment [11] is ATP-dependent 6-phosphofructokinase (Trypanosoma brucei brucei) (UniProt O15648). The experiment in a line: qHTS Assay to Find Inhibitors of T. brucei phosphofructokinase: hit validation (AID 492961). The method in brief: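 Inhibition of parasite PFK is measured as reduced ADP formation, quantified via luciferase after ATP depletion. Assay used 0.1 mM ATP, 0.5 mM F6P, 1.25 nM enzyme, 45 min incubation.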
Chain of ATP-dependent 6-phosphofructokinase (Trypanosoma brucei brucei) (O15648 whole entry, looked up): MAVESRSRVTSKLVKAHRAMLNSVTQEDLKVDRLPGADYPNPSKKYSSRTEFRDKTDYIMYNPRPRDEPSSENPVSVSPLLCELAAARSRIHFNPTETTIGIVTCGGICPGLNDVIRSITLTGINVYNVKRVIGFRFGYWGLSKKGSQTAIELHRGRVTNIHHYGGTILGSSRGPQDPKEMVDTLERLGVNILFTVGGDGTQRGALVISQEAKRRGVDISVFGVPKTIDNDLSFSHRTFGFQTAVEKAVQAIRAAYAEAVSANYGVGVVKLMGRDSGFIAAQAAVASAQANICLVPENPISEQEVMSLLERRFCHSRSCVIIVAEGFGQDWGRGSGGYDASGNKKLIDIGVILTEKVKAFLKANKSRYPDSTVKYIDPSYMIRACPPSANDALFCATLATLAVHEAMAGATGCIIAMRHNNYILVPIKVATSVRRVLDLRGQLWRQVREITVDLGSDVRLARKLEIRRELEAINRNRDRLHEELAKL

In experiment [12] the target is Luciferin 4-monooxygenase (Photinus pyralis) (UniProt P08659). The experiment can be described thus: Biochemical firefly luciferase enzyme assay for NPC (AID 624030).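 Note: purified P. pyralis luciferase at 10 nM with luciferin and ATP substrate; 0% = DMSO and -100% = full luciferase inhibition by PTC124 control; nearly all actives have a fitted effect of over 70% in size.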 The gist of the method: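 Purified P. pyralis luciferase at 10 nM in 50 mM Tris Acetate (final), luminescence read within 5 minutes of enzyme addition to compounds. Activity normalised to PTC124 versus DMSO; concentration-response curves classed by r2, magnitude and activity.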
Chain of Luciferin 4-monooxygenase (Photinus pyralis) (P08659 whole entry, looked up): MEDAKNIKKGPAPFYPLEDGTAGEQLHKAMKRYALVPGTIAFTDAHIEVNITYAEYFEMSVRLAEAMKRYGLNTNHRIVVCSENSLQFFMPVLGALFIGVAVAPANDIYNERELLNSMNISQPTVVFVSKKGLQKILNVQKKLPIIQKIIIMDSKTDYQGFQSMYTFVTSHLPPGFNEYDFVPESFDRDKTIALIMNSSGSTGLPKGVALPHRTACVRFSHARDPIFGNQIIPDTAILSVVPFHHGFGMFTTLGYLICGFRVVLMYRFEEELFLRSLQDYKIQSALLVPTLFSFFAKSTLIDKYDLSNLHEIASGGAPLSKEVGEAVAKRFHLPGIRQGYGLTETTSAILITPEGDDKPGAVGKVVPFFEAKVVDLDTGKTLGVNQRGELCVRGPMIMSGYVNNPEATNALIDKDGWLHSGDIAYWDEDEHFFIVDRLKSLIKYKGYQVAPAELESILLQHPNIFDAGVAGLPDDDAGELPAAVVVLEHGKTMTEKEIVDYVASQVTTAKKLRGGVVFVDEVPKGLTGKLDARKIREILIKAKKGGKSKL

Experiment [13] in a line: S16 Schwann cell PMP22 intronic element firefly luciferase assay (AID 624032).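 Note: plate controls were DMSO for no effect and PTC124 positive control mean for full effect; nearly all actives have a fitted effect of over 30% in size.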 The gist of the method:
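Rat S16 Schwann cells stably carrying firefly luciferase driven by a PMP22 intronic element, in 10% FBS, treated 24 h at 37 C. ONE-Glo luminescence normalized to PTC124 control and DMSO (0%); curves classed by r2, magnitude and activity.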

Experiment [14] can be described thus: qHTS profiling for inhibitors of Plasmodium falciparum proliferation (AID 504749).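 Note: 0% = DMSO vehicle and full inhibition = artemisinin control; nearly all actives have a fitted effect of over 60% in size.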 As to conditions: P. falciparum in erythrocytes, SYBR Green DNA, 72 h. The method in brief: (§1)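 SYBR Green fluorescence (ex 485 nm, em 535 nm) reports parasite DNA after 72 h compound exposure of infected red cells at 0.3% parasitemia, 2.5% hematocrit; signal normalized to 0.29 uM artemisinin and vehicle wells.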

A further experiment deals with C2A. The experiment is described as above. As to conditions: P. falciparum in erythrocytes, SYBR Green DNA, 72 h; series mostly up to 28.7 µM. The gist of the method:
as §1

The subject of a further experiment is CP192. Described as above. As to conditions: P. falciparum in erythrocytes, SYBR Green DNA, 72 h; series mostly up to 28.7 µM. The method in brief:
as §1

The subject of a further experiment is CP262. The experiment is described as above. As to conditions: P. falciparum in erythrocytes, SYBR Green DNA, 72 h; series mostly up to 28.7 µM. The method in brief: as §1
Another experiment has as its system CP286. The description is as above. As to conditions: P. falciparum in erythrocytes, SYBR Green DNA, 72 h; series mostly up to 28.7 µM. The method in brief:
as §1

The next experiment concerns FAB9. The experiment is described as above. As to conditions: P. falciparum in erythrocytes, SYBR Green DNA, 72 h; series mostly up to 28.7 µM. The method in brief: as §1
For experiment [15], the target named is Ubiquitin carboxyl-terminal hydrolase 1 (Homo sapiens) (UniProt O94782). The experiment can be described thus: Inhibitors of USP1/UAF1: Pilot qHTS (AID 504865).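 Note: rhodamine fluorescence freed from ubiquitin-rhodamine substrate followed over time; top concentration of the series differs between compounds; % is set by controls: 0 for no effect and ±100 for the full control effect; nearly all actives have a fitted effect of over 35% in size.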 The method in brief:
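1nM USP1/UAF1 + cpd, 15 min RT; start w/ Ub-Rho 150nM final; kinetic FL 480/540 nm, 6 reads q60 s. Buffer 50mM HEPES pH 7.8, 0.5mM EDTA, 1mM TCEP, 0.01% Tween-20, 0.1 mg/ml BSA.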

[16] abbreviates: measured here: cell count channel max response.
[17] abbreviates: measured here: lipid channel max response.

Chain of Ubiquitin carboxyl-terminal hydrolase 1 (Homo sapiens) (O94782 whole entry, looked up): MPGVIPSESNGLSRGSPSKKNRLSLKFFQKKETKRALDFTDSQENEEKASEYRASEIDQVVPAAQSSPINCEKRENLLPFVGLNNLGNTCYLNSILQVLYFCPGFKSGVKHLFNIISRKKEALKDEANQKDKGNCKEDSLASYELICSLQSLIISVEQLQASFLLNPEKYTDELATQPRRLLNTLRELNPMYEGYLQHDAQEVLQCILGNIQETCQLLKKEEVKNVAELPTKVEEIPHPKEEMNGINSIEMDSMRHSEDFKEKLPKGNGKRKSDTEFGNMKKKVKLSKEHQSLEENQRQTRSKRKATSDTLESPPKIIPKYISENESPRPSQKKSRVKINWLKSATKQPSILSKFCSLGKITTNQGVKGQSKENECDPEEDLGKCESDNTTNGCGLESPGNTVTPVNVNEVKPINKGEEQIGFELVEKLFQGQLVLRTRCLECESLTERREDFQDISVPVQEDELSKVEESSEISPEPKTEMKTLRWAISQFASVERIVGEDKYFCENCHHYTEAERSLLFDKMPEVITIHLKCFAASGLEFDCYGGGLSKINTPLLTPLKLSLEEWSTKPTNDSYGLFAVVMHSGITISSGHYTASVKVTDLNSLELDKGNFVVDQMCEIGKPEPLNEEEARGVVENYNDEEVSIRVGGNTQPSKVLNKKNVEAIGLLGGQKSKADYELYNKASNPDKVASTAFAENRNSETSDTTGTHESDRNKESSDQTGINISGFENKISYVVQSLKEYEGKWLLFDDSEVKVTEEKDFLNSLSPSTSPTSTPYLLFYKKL
Chain of Cytochrome P450 3A4 (Homo sapiens) (P08684 whole entry, looked up): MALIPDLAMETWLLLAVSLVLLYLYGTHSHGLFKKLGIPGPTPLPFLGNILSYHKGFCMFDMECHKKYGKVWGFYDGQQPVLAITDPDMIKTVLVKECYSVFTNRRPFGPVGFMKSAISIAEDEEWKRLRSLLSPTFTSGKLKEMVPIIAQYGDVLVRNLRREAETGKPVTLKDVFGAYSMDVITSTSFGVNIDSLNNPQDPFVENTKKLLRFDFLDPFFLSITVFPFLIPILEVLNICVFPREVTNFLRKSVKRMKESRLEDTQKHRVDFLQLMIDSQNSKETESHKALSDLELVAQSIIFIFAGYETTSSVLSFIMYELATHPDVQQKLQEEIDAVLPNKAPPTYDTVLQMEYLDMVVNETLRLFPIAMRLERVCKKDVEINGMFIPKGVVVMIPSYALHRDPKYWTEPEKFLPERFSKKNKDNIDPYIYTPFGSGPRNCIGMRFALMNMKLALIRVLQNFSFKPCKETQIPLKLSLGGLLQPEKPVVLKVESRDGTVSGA
Chain of Cytochrome P450 1A2 (Homo sapiens) (P05177 whole entry, looked up): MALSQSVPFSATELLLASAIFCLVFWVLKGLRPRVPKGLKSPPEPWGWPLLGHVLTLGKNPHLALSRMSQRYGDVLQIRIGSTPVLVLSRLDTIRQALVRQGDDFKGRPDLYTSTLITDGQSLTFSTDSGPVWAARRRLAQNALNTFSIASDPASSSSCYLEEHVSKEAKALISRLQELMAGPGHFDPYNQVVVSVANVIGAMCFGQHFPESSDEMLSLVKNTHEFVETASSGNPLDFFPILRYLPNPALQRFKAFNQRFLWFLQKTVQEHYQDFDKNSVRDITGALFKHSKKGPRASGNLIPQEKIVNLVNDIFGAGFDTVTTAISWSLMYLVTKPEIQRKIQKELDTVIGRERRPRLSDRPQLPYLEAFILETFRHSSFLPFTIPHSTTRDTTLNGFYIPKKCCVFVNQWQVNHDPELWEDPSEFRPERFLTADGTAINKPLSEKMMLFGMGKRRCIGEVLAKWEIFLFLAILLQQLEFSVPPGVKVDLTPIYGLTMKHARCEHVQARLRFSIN

Consider `CC(=O)O[C@H]1CC[C@@]2(C)C(=CC[C@@H]3[C@H]2CC[C@]2(C)C(=O)CC[C@H]32)C1`, for which the molecule was called inactive in experiment [1], in [4] and in experiment [7]. The Potency entry (in [2]; in [8]; in experiment [11]; in [12]; in [13]; in the experiment on C2A) was “inactive” each time. The Potency entry with CP192, in the experiment with CP262, in the experiment with CP286 and with FAB9 was “inactive” throughout. For the same molecule, the figures for the activity change, negative = inhibition in experiment [3] (at 17.2 µM (top of the series)) and in experiment [10] (at 25.7 µM (top of the series)) were -13.7% (inactive) and -0.861% (inactive), respectively. For the same molecule, the values for the Potency in experiment [5], in experiment [6] and in experiment [9] were > 20.6 µM (inactive), > 20.6 µM (inactive) and 12.6 µM (active), respectively. The max response in [10] (setting [16]) was -9.47%; in experiment [10] (setting [17]), -12.6%. The activity, negative = inhibition was 8.47% (inactive) in [14] (at 12.8 µM (top of the series), parasite line A) and 10.9% (inactive) in experiment [14] (at 12.8 µM (top of the series), parasite line B).

Regarding `C[C@H](NC(C)(C)C)C(=O)c1cccc(Cl)c1`, the result in experiment [1], in experiment [4] and in experiment [7] was inactive. The Potency result in [2], in experiment [8], in experiment [11], in experiment [15], in experiment [12] and in [13] was “inactive” each time. Also, the Potency entry in the experiment on C2A, with CP192, in the experiment on CP262, in the experiment on CP286 and in the experiment on FAB9 was “inactive” throughout. The activity change, negative = inhibition in experiment [3] (at 17.2 µM (top of the series)) was -9.97% (inactive); in experiment [3] (at 38 µM (top of the series)), -9.57% (inactive); in experiment [10] (at 25.7 µM (top of the series)) it was -1.98% (inactive). Further, the Potency in experiment [5] is > 46 µM (inactive) and > 20.6 µM (inactive); in [6], > 46 µM (inactive) and > 20.6 µM (inactive). In addition, the results for the max response in experiment [10] (setting [16]) and in experiment [10] (setting [17]) were -0.478% and -2.37%, respectively. Moreover, the activity, negative = inhibition in experiment [14] (at 28.7 µM (top of the series), parasite line A) is 3.13% (inactive); in [14] (at 28.7 µM (top of the series), parasite line B) it was 0.713% (inactive).

Regarding `ClC1=C(Cl)C2(Cl)C3C(Cl)C=CC3C1(Cl)C2(Cl)Cl` (configuration not stated), the Potency result in experiment [9] and in [15] was “inactive” throughout. Besides, the activity change, negative = inhibition in experiment [10] (at 57.5 µM (top of the series)) was 4.59% (inactive). For the same molecule, the results for the max response in experiment [10] (setting [16]) and in [10] (setting [17]) were 11.3% and 18.4%, respectively.

`CN1CC[C@@]2(CCCN(C(=O)c3ccco3)C2)C1`: the result in experiment [1], in [4] and in experiment [7] was inactive. Also, the activity change, negative = inhibition is -15.5% (inactive) in [3] (at 7.69 µM (top of the series)) and 5.37% (inactive) in experiment [10] (at 57.5 µM (top of the series)). Also, the Potency in experiment [6] is > 46 µM (inactive). Also, the Potency result in [8] and in experiment [9] was “inactive” each time. The max response in experiment [10] (setting [16]) was determined as 10.7%; in experiment [10] (setting [17]) it was 19.3%.

Turning to `CN1C(=O)CCS(=O)(=O)[C@@H]1c1ccc(Cl)cc1`, the call in experiment [1], in experiment [4] and in experiment [7] was inactive. The Potency result in [2] and in experiment [15] was “inactive” each time. The figures for the activity change, negative = inhibition in [3] (at 17.2 µM (top of the series)) and in [10] (at 25.7 µM (top of the series)) were 1.85% (inactive) and -0.668% (inactive), respectively. Also, the Potency in experiment [5] and in [6] was > 20.6 µM (inactive) in each case. Further, the max response in experiment [10] (setting [16]) is -4.45%; in [10] (setting [17]), -4.68%.

Turning to `ClC(Cl)=C(c1ccc(Cl)cc1)c1ccc(Cl)cc1`, the Potency entry in experiment [9] and in experiment [15] was “inactive” throughout. Moreover, the activity change, negative = inhibition in experiment [10] (at 57.5 µM (top of the series)) is 9.37% (inactive). Further, the max response in [10] (setting [16]) was determined as 14.6%; in experiment [10] (setting [17]) it was 26.1%.

As to `CCOCN(C(=O)CCl)c1c(C)cccc1CC`, in experiment [7], the molecule was called inactive. Moreover, in experiment [9], the Potency was 15.8 µM (active). Besides, the activity change, negative = inhibition in experiment [10] (at 57.5 µM (top of the series)) is 0.371% (inactive). The max response is -6.11% in experiment [10] (setting [16]) and -5.22% in experiment [10] (setting [17]). Moreover, the Potency result in experiment [15] was “inactive”.
